According to PubChem BioAssay:
Activity calls are given as the source filed them.

Experiments:
Albumin (Bos taurus) = Albumin (Bos taurus) (UniProt P02769); assay: bovine serum albumin binders on microarray, profiling panel, artefact control for SMM control protein annotation, biochemical, small-molecule microarray, Alexa647 label, 635/667 nm fluorescence (AID 1118); conditions: BSA-A647 binding, fluorescence 635 nm, higher = more signal;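 further: score merges 667 nm emission intensity and signal-to-noise per printed compound spot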
[1] = small-molecule microarray binders of probe aXIP, primary screen, biochemical, NeuroSMM set, 635/667 nm fluorescence (AID 1119); conditions: higher = more signal, called active from +8 up or from −8 down;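 further: probe is the protein aXip251-270 applied at 1 µg/mL to compound-printed slides; binding of probe to printed compounds measured as 667 nm fluorescence plus signal to noise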
[2] = small-molecule binders of probe aNOTCH3, primary screen, biochemical, small-molecule microarray, 635/667 nm fluorescence (AID 1120); conditions: higher = more signal;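 further: probe is a biotin-tagged antibody raised against NOTCH3 rather than NOTCH3 protein; score merges spot fluorescence near 667 nm with spot signal to noise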
[3] = small-molecule binders of probe aNOTCH2, primary screen, biochemical, small-molecule microarray, 635/667 nm fluorescence (AID 1121); conditions: higher = more signal;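 further: score merges feature fluorescence read at 667 nm with its signal to noise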
[4] = target: Carbonic anhydrase 2 (Homo sapiens) (UniProt P00918); assay: CAII small-molecule binders, profiling panel, biochemical, small-molecule microarray, Alexa647-labelled CAII (AID 1122); conditions: CAII-A647 binding fluorescence, higher = more signal
[5] = COS7 lysate on small-molecule microarray, probe aHis, 635 nm (AID 1123); conditions: COS7 cell lysate, fluorescence, higher = more signal;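 further: z-score combines 667nm fluorescence intensity with signal-to-noise per printed compound spot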
[6] = compound binding in COS7 lysate, probe aLAP1, primary screen, cell lysate, small-molecule microarray (AID 1124); conditions: probe aLAP1, fluorescence, higher = more signal;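 further: lysate comes from COS7 cells expressing LAP1 and is applied at 0.3 µg/mL; score merges spot fluorescence near 667 nm with signal-to-noise over triplicate slides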
Sam68 (KHDRBS1) = assay: Sam68 small-molecule binders, primary screen, biochemical, small-molecule microarray, 635 nm fluorescence (AID 1125); conditions: small-molecule microarray binding, higher = more signal;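 further: score merges 667 nm channel intensity with signal to noise over triplicate slides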
[7] = tested on: Chordin-like protein 2 (CHRDL2); assay: CHRDL2 small-molecule binders, primary screen, biochemical, small-molecule microarray, 635 nm fluorescence (AID 1126); conditions: small-molecule microarray binding, fluorescence 635 nm; higher = more signal;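 further: printed compound slides probed with Chrdl2 protein at 4 µg/mL for 1 h at 4 C; score merges 667 nm emission intensity with signal to noise over three replicate slides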
[8] = target: Concanavalin-A (Canavalia ensiformis) (UniProt P02866); assay: ConA small-molecule binders, primary screen, artefact control for SMM control protein annotation, biochemical, small-molecule microarray, Alexa647 label, 635 nm (AID 1127); conditions: ConA-A647 binding fluorescence, higher = more signal;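 further: z combines 667 nm emission intensity with signal-to-noise across three replicate slides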
[9] = anti-His antibody binders, primary screen, artefact control for SMM control protein annotation, biochemical, small-molecule microarray, 635 nm fluorescence (AID 1128); conditions: anti-His Alexa647 antibody binding, higher = more signal;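 further: score merges feature fluorescence with signal-to-noise for each printed compound spot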
[10] = tested on: Human papillomavirus type 1a E7 protein (residues 1-88); assay: HPV1a E7 small-molecule binders, primary screen, biochemical, small-molecule microarray, residues 1-88, 635 nm (AID 1129); conditions: small-molecule microarray binding, fluorescence 635 nm; higher = more signal
[11] = target: Focal adhesion kinase 1 (Homo sapiens) (UniProt Q05397); assay: small-molecule microarray binders of FAK, primary screen, biochemical, 635/667 nm fluorescence, BSA, DTT (AID 1130); conditions: PTK2 binding, 635 nm fluorescence, higher = more signal;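 further: composite of spot emission at 667 nm and signal to noise over triplicate slides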
[12] = tested on: Fibrinogen (Alexa647-labelled); assay: fibrinogen binders on compound microarrays, profiling panel, artefact control for SMM control-protein annotation, biochemical, small-molecule microarray, 635/667 nm fluorescence (AID 1131); conditions: fibrinogen-A647 binding fluorescence, higher = more signal;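 further: z-score merges 667 nm fluorescence with per-spot signal-to-noise over triplicate slides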
[13] = target: Follistatin (Homo sapiens) (UniProt P19883); assay: follistatin binders on small-molecule microarrays, primary screen, biochemical, small-molecule microarray, 635/667 nm fluorescence (AID 1132); conditions: FST binding, 635 nm fluorescence, higher = more signal
[14] = target: Fibroblast growth factor 2 (Homo sapiens) (UniProt P09038); assay: FGF2 binders on small-molecule microarrays, primary screen, biochemical, small-molecule microarray, 635/667 nm fluorescence (AID 1133); conditions: small-molecule microarray binding, FGF2, fluorescence 635/667; higher = more signal
[15] = mitochondrial membrane potential change in A549 cells, profiling panel, cell-based, JC-1 fluorescence, basal, 24 h, 100 nL (AID 1138); conditions: higher = more signal;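 further: A549 lung adenocarcinoma cells under basal conditions with no added stimulus; test concentration not given here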
Lefty1 = Lefty1 binders on small-molecule microarrays, primary screen, biochemical, small-molecule microarray, 635/667 nm fluorescence (AID 1139); conditions: small-molecule microarray binding, fluorescence 635/667; higher = more signal
[16] = tested on: wheat germ agglutinin (Triticum aestivum), Alexa647-labelled; assay: wheat germ agglutinin binders on compound microarrays, profiling panel, artefact control for SMM control-protein annotation, biochemical, small-molecule microarray, 635/667 nm fluorescence (AID 1140); conditions: WGA-A647 binding, 635 nm fluorescence, higher = more signal;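 further: score merges 667 nm feature emission with signal to noise over triplicate slides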
[17] = target: Luciferin 4-monooxygenase (Photinus pyralis) (UniProt P08659); assay: firefly luciferase enzyme inhibitors, primary screen, biochemical, luminescence, purified enzyme, 2006 set (AID 1141); conditions: SteadyGlo luminescence, 30 min, higher = more signal, called active from +8 up or from −8 down;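 further: cell-free assay with purified firefly luciferase at 100 ng per well in PBS; test concentration not given here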
Sequence of Luciferin 4-monooxygenase (Photinus pyralis) (P08659 whole entry, looked up): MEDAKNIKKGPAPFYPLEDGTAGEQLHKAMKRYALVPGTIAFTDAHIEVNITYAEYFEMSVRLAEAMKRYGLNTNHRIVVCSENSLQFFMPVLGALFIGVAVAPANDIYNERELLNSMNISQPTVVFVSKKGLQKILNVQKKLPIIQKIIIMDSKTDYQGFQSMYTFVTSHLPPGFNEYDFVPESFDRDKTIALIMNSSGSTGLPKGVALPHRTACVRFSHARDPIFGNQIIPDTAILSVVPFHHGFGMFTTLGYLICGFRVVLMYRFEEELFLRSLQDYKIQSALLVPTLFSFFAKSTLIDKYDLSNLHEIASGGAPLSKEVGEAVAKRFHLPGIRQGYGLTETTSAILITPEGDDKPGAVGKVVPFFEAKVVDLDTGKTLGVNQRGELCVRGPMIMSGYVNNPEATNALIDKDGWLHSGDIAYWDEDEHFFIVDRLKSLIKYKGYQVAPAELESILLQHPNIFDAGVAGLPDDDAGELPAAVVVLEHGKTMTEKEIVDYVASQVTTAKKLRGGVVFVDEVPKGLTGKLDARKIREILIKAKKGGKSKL

Sequence of Focal adhesion kinase 1 (Homo sapiens) (Q05397 whole entry, looked up): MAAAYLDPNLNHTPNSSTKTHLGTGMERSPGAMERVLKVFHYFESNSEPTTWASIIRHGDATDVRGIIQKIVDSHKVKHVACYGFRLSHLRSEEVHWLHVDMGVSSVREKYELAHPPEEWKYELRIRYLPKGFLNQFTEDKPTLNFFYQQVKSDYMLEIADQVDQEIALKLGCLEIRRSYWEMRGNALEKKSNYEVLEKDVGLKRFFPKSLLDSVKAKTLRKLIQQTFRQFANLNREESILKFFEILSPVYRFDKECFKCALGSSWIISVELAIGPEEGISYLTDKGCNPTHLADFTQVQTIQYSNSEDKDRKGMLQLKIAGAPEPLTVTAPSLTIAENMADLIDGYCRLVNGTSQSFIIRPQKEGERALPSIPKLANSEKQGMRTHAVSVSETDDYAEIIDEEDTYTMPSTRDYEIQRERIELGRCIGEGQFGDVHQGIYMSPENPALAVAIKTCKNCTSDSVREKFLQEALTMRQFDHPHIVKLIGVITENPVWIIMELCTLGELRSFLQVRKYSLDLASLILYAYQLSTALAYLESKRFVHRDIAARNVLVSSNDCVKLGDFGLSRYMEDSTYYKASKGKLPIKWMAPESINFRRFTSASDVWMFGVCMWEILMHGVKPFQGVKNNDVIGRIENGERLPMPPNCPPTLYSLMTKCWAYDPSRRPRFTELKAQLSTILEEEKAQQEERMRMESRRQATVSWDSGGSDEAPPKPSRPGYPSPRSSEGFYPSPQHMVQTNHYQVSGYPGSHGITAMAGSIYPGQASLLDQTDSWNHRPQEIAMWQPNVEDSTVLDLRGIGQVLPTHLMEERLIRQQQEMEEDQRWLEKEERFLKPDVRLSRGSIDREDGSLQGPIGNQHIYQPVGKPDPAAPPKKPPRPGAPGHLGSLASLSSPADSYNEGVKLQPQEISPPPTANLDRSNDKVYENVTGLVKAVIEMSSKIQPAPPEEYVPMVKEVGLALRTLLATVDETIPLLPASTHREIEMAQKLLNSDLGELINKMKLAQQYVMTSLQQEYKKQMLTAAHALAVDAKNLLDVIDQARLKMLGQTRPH
Sequence of Concanavalin-A (Canavalia ensiformis) (P02866 whole entry, looked up): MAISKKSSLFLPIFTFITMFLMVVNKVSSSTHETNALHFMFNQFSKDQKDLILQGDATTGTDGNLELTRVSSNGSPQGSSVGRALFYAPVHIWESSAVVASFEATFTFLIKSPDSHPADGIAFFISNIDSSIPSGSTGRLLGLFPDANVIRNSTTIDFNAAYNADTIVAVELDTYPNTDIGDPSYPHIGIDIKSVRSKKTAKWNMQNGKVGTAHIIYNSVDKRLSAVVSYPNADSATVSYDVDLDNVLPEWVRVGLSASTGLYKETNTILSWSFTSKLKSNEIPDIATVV
Sequence of Follistatin (Homo sapiens) (P19883 whole entry, looked up): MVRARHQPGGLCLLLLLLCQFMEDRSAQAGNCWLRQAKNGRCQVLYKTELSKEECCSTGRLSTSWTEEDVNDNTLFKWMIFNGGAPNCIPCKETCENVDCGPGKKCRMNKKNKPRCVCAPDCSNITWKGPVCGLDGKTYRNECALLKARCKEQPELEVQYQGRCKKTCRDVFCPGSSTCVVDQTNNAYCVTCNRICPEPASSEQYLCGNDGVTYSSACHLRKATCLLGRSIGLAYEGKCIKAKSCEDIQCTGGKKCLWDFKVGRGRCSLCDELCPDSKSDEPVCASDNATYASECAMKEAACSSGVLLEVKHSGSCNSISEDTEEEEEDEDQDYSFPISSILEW
Sequence of Albumin (Bos taurus) (P02769 whole entry, looked up): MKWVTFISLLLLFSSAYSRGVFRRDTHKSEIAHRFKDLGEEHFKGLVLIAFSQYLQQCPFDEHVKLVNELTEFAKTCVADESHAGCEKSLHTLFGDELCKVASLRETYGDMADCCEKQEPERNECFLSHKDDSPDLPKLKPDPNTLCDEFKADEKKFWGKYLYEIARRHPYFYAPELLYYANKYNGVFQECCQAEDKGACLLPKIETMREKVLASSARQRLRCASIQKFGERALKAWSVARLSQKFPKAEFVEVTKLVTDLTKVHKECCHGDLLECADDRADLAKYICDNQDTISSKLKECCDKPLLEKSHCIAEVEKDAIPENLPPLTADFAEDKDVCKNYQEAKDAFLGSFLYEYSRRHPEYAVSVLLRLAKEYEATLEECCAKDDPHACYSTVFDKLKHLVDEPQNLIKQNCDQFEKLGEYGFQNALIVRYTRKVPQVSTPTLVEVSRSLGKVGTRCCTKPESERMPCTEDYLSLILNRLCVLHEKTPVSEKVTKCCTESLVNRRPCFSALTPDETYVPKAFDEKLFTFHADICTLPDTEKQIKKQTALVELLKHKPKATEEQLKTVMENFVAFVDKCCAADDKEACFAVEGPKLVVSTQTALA
Sequence of Fibroblast growth factor 2 (Homo sapiens) (P09038 whole entry, looked up): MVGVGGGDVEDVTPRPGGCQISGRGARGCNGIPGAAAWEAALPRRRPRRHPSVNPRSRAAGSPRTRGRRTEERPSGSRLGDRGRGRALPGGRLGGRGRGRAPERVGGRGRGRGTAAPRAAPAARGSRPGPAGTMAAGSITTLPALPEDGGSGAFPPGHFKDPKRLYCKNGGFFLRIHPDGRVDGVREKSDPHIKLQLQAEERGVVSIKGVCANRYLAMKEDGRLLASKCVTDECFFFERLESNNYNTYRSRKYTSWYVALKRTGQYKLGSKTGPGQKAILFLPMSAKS

Compound | composite z-score (Albumin (Bos taurus)) | composite Z-score [1] | composite z-score [2] | composite z-score [3] | composite z-score [4] | composite z-score [5] | composite z-score [6] | composite z-score (Sam68 (KHDRBS1)) | composite z-score [7] | composite z-score [8] | composite z-score [9] | composite z-score [10] | composite z-score [11] | composite z-score [12] | composite z-score [13] | composite z-score [14] | z-score [15] | composite z-score (Lefty1) | composite z-score [16] | z-score [17]
O=C1C[C@@H](O)[C@@H](O)[C@@H]2[C@@H]3C(=O)N(Cc4ccc5c(c4)OCO5)C(=O)[C@@H]3CC[C@H]12 | 0.272 | 0.0723 (inactive) | -0.16 | -0.186 | -0.126 | -0.254 | -0.225 | 0.416 | 0.356 | 0.717 | 0.324 | 0.923 | 0.381 | 0.735 | 0.243 | 0.19 | 0.733 | 0.428 | -0.203 | -0.56 (inactive)
CCN1C(=O)[C@H]2[C@H]3[C@H](O)[C@H](O)CC(=NOC[C@H]4O[C@H](c5ccccc5)C=C[C@@H]4Oc4ccc(OC)cc4)[C@@H]3CC[C@H]2C1=O | 0.741 | 0.246 (inactive) | 0.0311 | -0.0274 | 0.353 | 0.383 | 0.106 | 1.16 | 0.514 | 0.817 | -0.157 | 0.829 | -0.139 | 0.894 | 0.74 | 1.01 | 0.385 | 1.19 | 0.246 | 0.468 (inactive)
O=C1CCCC=C1C(O)CCOC(c1ccccc1)(c1ccccc1)c1ccccc1 (stereo not given) | 0.404 | 0.142 (inactive) | -0.158 | -0.169 | -0.252 | -0.447 | -0.146 | -1.52 | -0.0466 | -0.542 | -0.545 | -0.228 | -0.0057 | -0.302 | 0.0573 | 0.058 | -0.228 | 0.458 | -0.129 | -0.395 (inactive)
O=c1n(-c2ccccc2)c(=O)n2n1CC[C@@H]1C(=NOCc3ccccc3)[C@H]3O[C@H]3[C@@H](O)[C@@H]12 | -0.101 | 0.371 (inactive) | -0.179 | -0.189 | 0.745 | -0.539 | -0.289 | -0.712 | -0.0034 | -0.073 | 0.103 | -0.0945 | 0.0844 | -0.468 | 0.265 | 0.373 | 0.397 | 0.293 | 0.0398 | 0.0189 (inactive)
COC(=O)[C@H]1[C@@H](O)[C@@]2(O)c3ccccc3O[C@@]2(c2ccccc2)[C@@H]1c1ccccc1 | -0.642 | 1.97 (inactive) | -0.1 | -0.133 | 0.18 | 0.19 | -0.221 | -0.926 | 0.14 | -0.246 | 0.434 | 0.0845 | -0.257 | -0.842 | 0.101 | 0.352 | 0.266 | 0.285 | 1.01 | 0.487 (inactive)
CC(CCN1CCCCc2nc(C)c(C)cc21)=NO[C@H](C)c1cn([C@H](CO)Cc2ccccc2)nn1 | 0.583 | 0.26 (inactive) | -0.0076 | -0.135 | -0.274 | 0.558 | -0.129 | 0.321 | 1.32 | 0.0631 | 0.566 | -0.556 | -0.0044 | 0.339 | 0.965 | 1.01 | 0.0726 | 1.08 | -0.154 | -1.09 (inactive)
COC(=O)[C@@H]1CC[C@H](C)[C@@H](c2ccc(C)cc2)N1C(=O)c1ccc(C=NOC[C@@H](C)[C@H](OCc2ccccc2)C(C)C)cc1 | 0.56 | 3.28 (inactive) | 0.0271 | -0.185 | 0.239 | 1.29 | 0.247 | 1.29 | 0.43 | 0.736 | 0.336 | 0.673 | 0.936 | 0.857 | 0.915 | 0.698 | 1.26 | 0.799 | 0.37 | -1.46 (inactive)
COC(=O)CC=C[C@@H](C)[C@@H](C=NO[C@H](C)c1cn([C@H](CO)Cc2ccccc2)nn1)NS(=O)(=O)c1ccc(C)cc1 | 0.749 | 0.863 (inactive) | 0.0242 | -0.118 | -0.276 | -0.0104 | 0.78 | 0.566 | 0.437 | 0.837 | 2.47 | 0.611 | 0.608 | 0.951 | 0.268 | 0.0757 | -0.248 | 0.19 | 0.645 | -0.965 (inactive)
O=C(NN=C1C[C@@H](O)[C@@H](O)[C@@H]2[C@@H]3C(=O)N(C[C@@H]4CCCO4)C(=O)[C@@H]3CC[C@H]12)OCc1ccccc1 | 0.534 | 0.42 (inactive) | 0.0522 | -0.0081 | -0.273 | 0.109 | -0.0716 | -0.534 | -0.187 | 0.305 | -0.0516 | 0.0327 | -0.147 | 0.271 | -0.606 | -0.183 | -0.0539 | -0.793 | 0.717 | 0.304 (inactive)
Cc1cc2c(c(=O)o1)[C@@H](O)[C@H]1O[C@H]1C2=O | -0.293 | -0.0055 (inactive) | -0.0744 | -0.132 | -0.131 | -0.243 | -0.108 | 0.568 | 0.705 | 0.358 | 0.432 | 0.281 | 0.123 | -0.116 | 0.629 | 0.374 | -1.32 | 1.32 | 0.201 | 0.476 (inactive)
COC(=O)CC=C[C@@H](C)[C@@H](C=NOC[C@H]1O[C@H](c2ccccc2)C=C[C@@H]1Oc1ccc(OC)cc1)OC | 0.479 | -0.0708 (inactive) | -0.23 | -0.131 | -0.223 | -0.3 | -0.0842 | -0.379 | 0.303 | -0.766 | 0.162 | -0.499 | -0.103 | -0.313 | 0.22 | -0.435 | 0.0691 | -0.0398 | -0.0524 | 0.4 (inactive)
CO[C@@H]1COC(=O)[C@@H](C)COC(=O)[C@@H](C)NC(=O)CC=C[C@@H]1C | -0.647 | -0.377 (inactive) | -0.16 | -0.208 | -0.425 | -0.566 | 0.262 | 0.0411 | 1.6 | -0.988 | 0.548 | -0.727 | -0.149 | -1.27 | 0.679 | 1.7 | -1.24 | 1.43 | 0.224 | 0.138 (inactive)
